Test results taken from paper PMC4336329 (PLoS ONE, 2015).
Among all 310,000 compounds or so, about 2,200 (0.71%) showed an effect of 50% or more. The effect is printed as a negative number. Shown is part of a subset that was picked to be rich in strong results.

Biological target: human ether-à-go-go-related gene (hERG) potassium channel (human, UniProt Q12809)
Assay: primary screen, population patch clamp on CHO cells stably expressing hERG; higher = less effect of the substance

Sequence of human ether-à-go-go-related gene (hERG) potassium channel (Q12809 whole entry, looked up): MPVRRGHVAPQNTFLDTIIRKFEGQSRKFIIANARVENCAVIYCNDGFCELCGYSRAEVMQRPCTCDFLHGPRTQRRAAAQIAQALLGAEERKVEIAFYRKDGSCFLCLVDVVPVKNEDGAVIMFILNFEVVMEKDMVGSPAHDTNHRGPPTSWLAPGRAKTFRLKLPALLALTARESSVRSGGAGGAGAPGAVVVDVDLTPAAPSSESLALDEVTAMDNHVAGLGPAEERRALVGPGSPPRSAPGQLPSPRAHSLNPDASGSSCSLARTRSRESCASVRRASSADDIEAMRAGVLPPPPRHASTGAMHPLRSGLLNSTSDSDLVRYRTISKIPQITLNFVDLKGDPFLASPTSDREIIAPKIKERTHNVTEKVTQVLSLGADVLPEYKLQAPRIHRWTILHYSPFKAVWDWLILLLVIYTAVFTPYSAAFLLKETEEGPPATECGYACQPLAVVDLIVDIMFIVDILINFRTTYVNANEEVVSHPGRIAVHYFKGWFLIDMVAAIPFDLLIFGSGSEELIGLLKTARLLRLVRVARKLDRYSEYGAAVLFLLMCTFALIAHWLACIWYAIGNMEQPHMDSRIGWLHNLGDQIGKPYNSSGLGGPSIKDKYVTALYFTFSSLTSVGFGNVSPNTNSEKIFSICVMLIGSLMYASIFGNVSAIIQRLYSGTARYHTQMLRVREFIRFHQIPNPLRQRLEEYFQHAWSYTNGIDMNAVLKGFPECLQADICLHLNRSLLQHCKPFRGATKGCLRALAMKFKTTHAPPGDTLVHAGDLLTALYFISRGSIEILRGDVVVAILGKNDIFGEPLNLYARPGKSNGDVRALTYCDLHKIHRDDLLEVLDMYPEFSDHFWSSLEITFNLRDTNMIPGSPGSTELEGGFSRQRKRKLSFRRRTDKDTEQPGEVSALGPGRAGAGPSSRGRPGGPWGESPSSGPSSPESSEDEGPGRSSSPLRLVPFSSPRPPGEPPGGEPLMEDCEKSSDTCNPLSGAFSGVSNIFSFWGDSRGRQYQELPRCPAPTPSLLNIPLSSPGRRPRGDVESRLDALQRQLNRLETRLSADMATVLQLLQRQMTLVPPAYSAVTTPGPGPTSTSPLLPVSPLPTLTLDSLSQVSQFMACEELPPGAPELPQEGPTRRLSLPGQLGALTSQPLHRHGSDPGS

Row | Compound | hERG current change (%, negative = inhibition) at 1uM [%]
1 | COc1ccc(-n2ccnc2CN2CCCC(CO)(Cc3cccc(OC)c3)C2)cc1 (stereo not shown) | 0.509
2 | CCOc1ccc(CNC(=O)C2CCCN(c3nnc(C)c4c(C)n(-c5ccccc5)nc34)C2)cc1 (stereo not shown) | 8.87
3 | COc1ccc(C(=O)C2CCCN(Cc3cccc4c3OCO4)C2)cc1OC (stereo not shown) | -29.3
4 | Cl.O=C(NCCCN1CCOCC1)c1ccc(Cl)c(S(=O)(=O)N2CCCCCC2)c1 | -18.9
5 | CC1CN(C)C(C)CC1OC(=O)C(c1ccccc1)c1ccccc1 (stereo not shown) | -68.3
6 | CN(C(=O)CCN1C(=O)c2ccccc2C1=O)c1ccccc1 | 15.8
7 | COc1cccc(OCC(=O)N2CCC3(CC2)CC(=O)c2ccccc2O3)c1 | -5.23
8 | CCOc1ccc(S(=O)(=O)N(CC(=O)NCc2cccnc2)c2ccc(C)cc2)cc1 | -52.4
9 | Cc1cc(Cl)c2oc(C(=O)N3CCN(c4ccncc4)CC3)c(C)c2c1 | -83.6
10 | COc1cc2c(cc1OC)CN(CC(=O)Nc1ccc(Cl)cc1Cl)CC2 | 2.03
11 | Cc1ccc2nc(-c3ccc4c(c3)OCCO4)cn2c1 | 15.7
12 | CC(=O)N1CCN(c2ccccc2NC(=O)c2cc(Br)ccc2Cl)CC1 | -27
13 | COc1cccc(N2CC(O)=C(c3nc4ccccc4c(=O)[nH]3)C2=N)c1 | 6.93
14 | CCn1c(SCC(=O)Nc2ccc(C)cc2)nc2nc3c(cc2c1=O)COC(C)(C)C3 | -76.5
15 | CCCCCCSc1nnc(N)s1 | 7.6
16 | CC(C)Cn1cnc2c(c(-c3ccccc3)c(-c3ccccc3)n2Cc2ccco2)c1=N | -26.2
17 | CCOC(=O)C1CCN(S(=O)(=O)c2cc3c(cc2C)NC(=O)CO3)CC1 | -13.1
18 | CCCCCn1c(SCCN2CCOCC2)nc2c1c(=O)[nH]c(=O)n2C | -40.7
19 | CCOC(=O)C1CCN(C(=O)c2cc3c(C)cc(C)cc3[nH]2)CC1 | 12
20 | O=C1C(Cl)=C(N2CCN(Cc3ccccc3)CC2)C(=O)N1c1ccccc1 | 8.07
21 | Cc1cc(N2CCN(c3ccccc3Cl)CC2)n2cc(-c3ccccc3)nc2n1 | -2.03
22 | COc1cccc(CN(C)CC(O)COC(c2ccccc2)c2ccccc2C)c1 (stereo not shown) | -8.56
23 | CNc1nnc(SCC(=O)N2c3ccccc3NC(=O)CC2C)s1 (stereo not shown) | 6.91
24 | Clc1ccc(CN2CCC(c3nc4ccc(Cl)cc4[nH]3)CC2)cc1 | -78.7
25 | CCOc1ccc2nc(NC(=O)c3cc([N+](=O)[O-])ccc3N3CCOCC3)sc2c1 | 8.4
26 | COc1ccc(C(=O)C2CCCN(C3Cc4ccccc4C3)C2)cc1OC (stereo not shown) | -33.2
27 | CN1CCC(=NOc2ccc([N+](=O)[O-])cc2)CC1 | -56
28 | CSc1ccc(/C=N/N2CCN(Cc3ccccc3Cl)CC2)cc1 | 9.96
